According to PubChem BioAssay (Tox21):
Records with an inconclusive call do not appear. The source made the active and inactive calls. Unless noted, the call rests on the fitted dose curve.

Key:
[1] = Nuclear factor erythroid 2-related factor 2/antioxidant responsive element (Nrf2/ARE) small molecule agonists: qHTS cell viability counter screen in human keratinocytes (AID 1919968; active means well fitted curve in the direction sought with a large enough effect in the repeat runs; an effect the other way counts as inactive or inconclusive; further: nearly all actives have a fitted effect of over 55% in size)
Procedure, shortened: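 Cells of the KeratinoSens line were plated at 1,500 per well and left for 5 h before compound transfer from DMSO stocks. After a 23 h incubation (37 C, 5% CO2), CellTiter-Fluor was added. Signal was taken as fluorescence intensity 1 h later.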

[2] = Nuclear factor erythroid 2-related factor 2/antioxidant responsive element (Nrf2/ARE) small molecule agonists: luciferase reporter gene qHTS assay in human keratinocytes (AID 1919969); further: nearly all actives have a fitted effect of over 35% in size
[3] = biological target: Gonadotropin-releasing hormone receptor (Homo sapiens) (UniProt P30968); assay: Human gonadotropin-releasing hormone receptor (GnRHR) small molecule agonists, calcium flux assay in GnRHR-HEK293 cells (AID 1920063); further: nearly all actives have a fitted effect of over 35% in size
Chain of Gonadotropin-releasing hormone receptor (Homo sapiens) (P30968 whole entry, looked up): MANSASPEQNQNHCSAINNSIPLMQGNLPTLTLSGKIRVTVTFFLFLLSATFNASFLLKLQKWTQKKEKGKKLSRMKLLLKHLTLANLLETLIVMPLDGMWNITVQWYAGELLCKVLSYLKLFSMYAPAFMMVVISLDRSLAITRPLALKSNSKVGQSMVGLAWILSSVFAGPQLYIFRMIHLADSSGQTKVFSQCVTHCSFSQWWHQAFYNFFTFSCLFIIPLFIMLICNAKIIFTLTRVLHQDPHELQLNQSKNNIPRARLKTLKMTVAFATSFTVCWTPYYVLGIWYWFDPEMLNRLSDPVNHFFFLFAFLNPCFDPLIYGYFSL
Procedure, shortened: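 Compounds dissolved in DMSO are pin-transferred onto dye-loaded GnRHR-HEK293 cells, which were seeded 18 h before at 37 C/5% CO2. Calcium signal is read as fluorescence intensity at 1 s intervals for 3 min.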

[4] = biological target: KiSS-1 receptor (Homo sapiens) (UniProt Q969F8); assay: Human kisspeptin (KISS1R) small molecule agonists, calcium flux assay in KISS1R-HEK293 cells (AID 1920064; active means well fitted curve in the direction sought with a large enough effect in the repeat runs; an effect the other way counts as inactive or inconclusive)
Chain of KiSS-1 receptor (Homo sapiens) (Q969F8 whole entry, looked up): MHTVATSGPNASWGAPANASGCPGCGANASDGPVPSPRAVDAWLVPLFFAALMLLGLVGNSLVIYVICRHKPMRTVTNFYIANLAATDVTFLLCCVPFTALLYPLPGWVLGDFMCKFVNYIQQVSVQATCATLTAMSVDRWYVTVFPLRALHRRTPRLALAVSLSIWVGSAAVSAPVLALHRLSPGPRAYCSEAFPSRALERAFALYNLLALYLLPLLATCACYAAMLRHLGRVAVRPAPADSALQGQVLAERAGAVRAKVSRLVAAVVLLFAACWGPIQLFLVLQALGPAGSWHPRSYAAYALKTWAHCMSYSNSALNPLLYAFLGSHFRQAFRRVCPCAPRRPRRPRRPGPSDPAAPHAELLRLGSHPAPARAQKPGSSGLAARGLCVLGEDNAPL
Procedure, shortened: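 Cell line: HEK293, stable human KISS1R. Dye loading 1 h at 37 C after 18 h culture. Read: kinetic fluorescence, 480/540 nm, 3 min at 1 s intervals.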

[5] = G protein-coupled receptor (GPCR) small molecule agonists, calcium flux assay: HEK293 wild type cell line counter screen (AID 1920065)
Procedure, shortened: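 Tox21 10K compounds, 15 concentrations each in triplicate, pin-transferred in DMSO onto dye-loaded cells; kinetic read at 480/540 nm for 3 min, 1 s intervals.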

[6] = p53 small molecule agonists, cell-based qHTS assay with human liver microsomes (AID 1963577)
Procedure, shortened: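 Compounds act here after metabolic activation: human liver microsomes and NADPH, both at 0.5 mg/mL final, were co-added to p53RE-bla cells. Incubation ran 16 h at 37 C, followed by LiveBLAzer detection.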

[7] = p53 small molecule agonists, cell-based qHTS assay with rat liver microsomes (AID 1963578)
Procedure, shortened: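 Read-out is beta-lactamase reporter fluorescence (LiveBLAzer, 2 h, room temperature, dark) in p53RE-bla cells treated 16 h at 37 C with compound, rat liver microsomes and NADPH, both 0.5 mg/mL final.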

[8] = p53 small molecule agonists, cell-based qHTS assay with human liver microsomes: qHTS cell viability counter screen (AID 1963579); further: nearly all actives have a fitted effect of over 45% in size
Procedure, shortened: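 Cells carrying the p53 response-element beta-lactamase reporter are treated for 16 h at 37 C with test compounds in the presence of human liver microsomes and NADPH (both 0.5 mg/mL final); ATP-based CellTiter-Glo luminescence then reports viability.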

[9] = p53 small molecule agonists, cell-based qHTS assay with rat liver microsomes: qHTS cell viability counter screen (AID 1963580); further: nearly all actives have a fitted effect of over 45% in size
Procedure, shortened: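 Luminescent ATP readout (CellTiter-Glo, 30 min at room temperature) reports viability of p53RE-bla HCT-116 cells after 16 h at 37 C with test compounds under metabolic activation by rat liver microsomes and NADPH at 0.5 mg/mL final each.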

[10] = p53 small molecule agonists, cell-based qHTS assay: qHTS cell viability counter screen (AID 1963581); further: nearly all actives have a fitted effect of over 45% in size
Procedure, shortened: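 ATP content measured by luminescence in HCT-116 p53RE-bla cells treated 16 h at 37 C, same wells as the reporter screen.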

[11] = p53 small molecule agonists, cell-based qHTS assay (AID 1963582; active means well fitted activation curve with a large enough effect in the signal ratio in the repeat runs, not every such curve was filed as active; the % refers to the signal ratio)
Procedure, shortened: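 16 h compound exposure (37 C) of p53 response element–bla cells, preceded by 5 h recovery at 37 C/5% CO2; read-out via LiveBLAzer B/G FRET substrate, 2 h RT, fluorescence intensity.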

[12] = biological target: 5-hydroxytryptamine receptor 2A (Homo sapiens) (UniProt P28223); assay: 5-hydroxytryptamine receptor 2A (HTR2A) small molecule agonists, cell-based qHTS assay (AID 1963587); further: nearly all actives have a fitted effect of over 30% in size
Chain of 5-hydroxytryptamine receptor 2A (Homo sapiens) (P28223 whole entry, looked up): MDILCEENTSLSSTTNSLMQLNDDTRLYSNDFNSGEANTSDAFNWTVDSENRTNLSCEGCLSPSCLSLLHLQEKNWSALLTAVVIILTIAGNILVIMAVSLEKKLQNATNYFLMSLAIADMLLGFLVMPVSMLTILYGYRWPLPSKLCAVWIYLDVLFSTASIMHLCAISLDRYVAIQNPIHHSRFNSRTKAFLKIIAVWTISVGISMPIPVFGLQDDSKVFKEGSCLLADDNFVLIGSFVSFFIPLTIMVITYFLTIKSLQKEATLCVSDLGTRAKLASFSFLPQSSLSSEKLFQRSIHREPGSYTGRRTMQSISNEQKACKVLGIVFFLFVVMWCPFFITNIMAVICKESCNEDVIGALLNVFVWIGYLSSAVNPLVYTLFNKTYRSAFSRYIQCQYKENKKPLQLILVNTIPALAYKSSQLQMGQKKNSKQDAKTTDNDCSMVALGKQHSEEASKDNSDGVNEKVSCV
Procedure, shortened: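 HTR2A-CHO cells, plated 18 h at 37 C/5% CO2, dye-loaded 1 h at 37 C; compounds in DMSO added by pin tool (agonist mode). Intracellular calcium flux read as kinetic fluorescence on FDSS over 2 min at 1 s intervals.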

[13] = biological target: Muscarinic acetylcholine receptor M1 (Homo sapiens) (UniProt P11229); assay: Cholinergic receptor muscarinic 1 (CHRM1) small molecule antagonists, cell-based qHTS assay (AID 1963588); further: nearly all actives have a fitted effect of over 40% in size
Chain of Muscarinic acetylcholine receptor M1 (Homo sapiens) (P11229 whole entry, looked up): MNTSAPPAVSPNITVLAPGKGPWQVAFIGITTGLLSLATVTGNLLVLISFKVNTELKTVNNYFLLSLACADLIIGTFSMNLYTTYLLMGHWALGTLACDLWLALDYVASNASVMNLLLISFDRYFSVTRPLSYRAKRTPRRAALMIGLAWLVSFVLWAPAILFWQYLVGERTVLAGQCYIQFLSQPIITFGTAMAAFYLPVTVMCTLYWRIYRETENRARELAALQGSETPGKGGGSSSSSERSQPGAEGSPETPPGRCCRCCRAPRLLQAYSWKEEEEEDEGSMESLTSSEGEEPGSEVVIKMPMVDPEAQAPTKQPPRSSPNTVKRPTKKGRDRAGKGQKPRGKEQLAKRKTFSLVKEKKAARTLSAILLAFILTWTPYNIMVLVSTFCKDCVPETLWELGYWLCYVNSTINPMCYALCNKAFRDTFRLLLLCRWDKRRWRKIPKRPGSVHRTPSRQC
Procedure, shortened: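 Compounds were tested at 15 concentrations in three independent runs. Dye-loaded CHRM1-CHO cells were exposed 5 min at room temperature before stimulation by acetylcholine added at 50nM. Intracellular calcium was read kinetically on FDSS for 3 min.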

[14] = biological target: Muscarinic acetylcholine receptor M1 (Homo sapiens) (UniProt P11229); assay: Cholinergic receptor muscarinic 1 (CHRM1) small molecule agonists, cell-based qHTS assay (AID 1963589); further: nearly all actives have a fitted effect of over 35% in size
Procedure, shortened: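 Homogeneous fluorescence calcium flux, agonist mode. Human M1-expressing CHO cells; compound dosed at 15 concentrations, three independent runs; signal sampled every 1 sec.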

[15] = cAMP Responsive Elements (CRE) small molecule agonists, cell-based qHTS assay (AID 1963590)
Procedure, shortened: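 HEK 293T cells stably bearing CRE-bla were plated at 2,000 cells per well and rested 18 h. Compounds, positive controls or DMSO were added for 3 h at 37 C. LiveBLAzer B/G substrate was then loaded for 2 h at room temperature.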

[16] = cAMP Responsive Elements (CRE) small molecule antagonists, cell-based qHTS assay (AID 1963591; active means well fitted inhibition curve with a large enough effect in the signal ratio in the repeat runs, not every such curve was filed as active; the % refers to the signal ratio)
Procedure, shortened: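 First, CRE-bla HEK293T cells settled 18 h at 37 C. Next, compound and 0.25 uM final NKH477 were applied for 3 h. Last, LiveBLAzer B/G substrate was loaded for 2 h at room temperature.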

[17] = biological target: Beta-2 adrenergic receptor (Homo sapiens) (UniProt P07550); assay: Adrenergic beta2 receptor (ADRB2) small molecule antagonists, cell-based qHTS assay (AID 1963592); further: series mostly up to about 92 µM; nearly all actives have a fitted effect of over 50% in size
Chain of Beta-2 adrenergic receptor (Homo sapiens) (P07550 whole entry, looked up): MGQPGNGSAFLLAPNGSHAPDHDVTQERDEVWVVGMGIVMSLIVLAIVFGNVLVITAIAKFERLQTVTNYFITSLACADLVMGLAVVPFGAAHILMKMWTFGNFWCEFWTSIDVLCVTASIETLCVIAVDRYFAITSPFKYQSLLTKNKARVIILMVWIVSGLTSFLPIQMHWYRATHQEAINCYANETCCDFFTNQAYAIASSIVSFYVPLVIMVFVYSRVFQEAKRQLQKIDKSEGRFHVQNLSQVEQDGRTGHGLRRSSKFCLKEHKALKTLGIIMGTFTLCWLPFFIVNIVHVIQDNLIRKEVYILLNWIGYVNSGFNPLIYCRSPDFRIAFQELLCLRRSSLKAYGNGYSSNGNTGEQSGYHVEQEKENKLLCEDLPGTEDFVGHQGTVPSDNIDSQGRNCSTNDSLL
Procedure, shortened: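 Assay format: CHO-ADRB2 cells, 18-20hr seeding at 37C/5% CO2, then compound plus 1nM isoproterenol agonist mix for 0.5hr RT. Homogeneous time-resolved fluorescence cAMP detection after 1hr, expressed as 665/615 nm ratio.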

[18] = biological target: D(2) dopamine receptor (Homo sapiens) (UniProt P14416); assay: Dopamine D2 receptor (DRD2) small molecule agonists, cell-based qHTS assay (AID 1963594); further: nearly all actives have a fitted effect of over 35% in size
Chain of D(2) dopamine receptor (Homo sapiens) (P14416 whole entry, looked up): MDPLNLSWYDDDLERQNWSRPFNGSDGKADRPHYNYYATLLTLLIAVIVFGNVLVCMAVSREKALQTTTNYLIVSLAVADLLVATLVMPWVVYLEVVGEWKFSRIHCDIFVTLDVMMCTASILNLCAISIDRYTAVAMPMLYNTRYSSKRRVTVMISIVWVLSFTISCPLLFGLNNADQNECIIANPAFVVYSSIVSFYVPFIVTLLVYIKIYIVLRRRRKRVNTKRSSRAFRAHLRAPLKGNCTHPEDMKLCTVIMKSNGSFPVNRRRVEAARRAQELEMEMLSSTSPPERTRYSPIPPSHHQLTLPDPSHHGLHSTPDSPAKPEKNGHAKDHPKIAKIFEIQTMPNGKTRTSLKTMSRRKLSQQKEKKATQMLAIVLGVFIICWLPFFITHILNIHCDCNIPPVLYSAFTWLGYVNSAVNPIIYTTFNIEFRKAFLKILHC
Procedure, shortened: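 HEK293 cells stably expressing DRD2 were cultured 24 h at 37 C, then given Ro20-1724 (0.1 mM final) and compounds for 10 min at room temperature. NKH477 (200nM) was then added for 30 min. cAMP was read by HTRF.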

[19] = biological target: Beta-2 adrenergic receptor (Homo sapiens) (UniProt P07550); assay: Adrenergic beta2 receptor (ADRB2) small molecule agonists, cell-based qHTS assay (AID 1963593);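 further: CHO cells stably overexpressing human ADRB2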
Procedure, shortened: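 CHO cells stably over-expressing ADRB2 were plated overnight at 37C, then dosed with compounds plus a stimulation mix containing 100uM IBMX and 25uM Ro-20-1724 for 0.5hr at room temperature. cAMP was measured by HTRF competition, 1hr.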

[20] = biological target: D(2) dopamine receptor (Homo sapiens) (UniProt P14416); assay: Dopamine D2 receptor (DRD2) small molecule antagonists, cell-based qHTS assay (AID 1963595; active means well fitted inhibition curve with a large enough effect in the signal ratio in the repeat runs, with a control signal flat; the % refers to the signal ratio)
Procedure, shortened: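 In this cell-based antagonist screen, compounds act for 10 min at room temperature before a 30 min challenge with 12 nM quinpirole and 200 nM NKH477. cAMP is quantified by HTRF competition in DRD2-HEK293 cells containing 0.1 mM Ro20-1724.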

Measured: Potency

Oc1ccc2c(c1)OC[C@@H](N1CCC(O)(c3ccc(F)cc3)CC1)[C@H]2O
not listed: [19] | [20]
inactive: all other assays above

Cc1cc(C)c(N)c(Cl)c1
not listed: [19] | [20]
inactive: all other assays above

CCc1ccc(C)nc1
not listed: [18]
inactive: all other assays above

CC(=O)OC[C@H]1O[C@@H](OC(C)=O)[C@H](OC(C)=O)[C@@H]1OC(C)=O
not listed: [13] | [19]
inactive: all other assays above

O=C(O)c1ccc(O)cc1O
inactive: all assays above

O=S(=O)(O)C(F)(F)F
inactive: all assays above

CC(C)COC(=O)c1ccc(N)cc1
not listed: [15] | [16]
inactive: all other assays above

O=P(O)(OCc1ccccc1)OCc1ccccc1
not listed: [19]
inactive: all other assays above

CC(CO)Oc1ccccc1 (stereo not given)
inactive: all assays above

O=Cc1ccc(Cl)cc1
not listed: [19]
inactive: all other assays above

CC(C)CCOC(=O)c1ccccc1
not listed: [19]
inactive: all other assays above

CCN[C@H]1CN(CCCOC)S(=O)(=O)c2sc(S(N)(=O)=O)cc21
not listed: [18]
inactive: all other assays above

O=C1OC(=O)c2c(Cl)c(Cl)c(Cl)c(Cl)c21
not listed: [19]
inactive: all other assays above

O=C[C@H](O)[C@@H](O)[C@H](O)[C@H](O)CO
inactive: all assays above

CSCCC=O
not listed: [15]
inactive: all other assays above
